Test results from PubChem BioAssay AID1159580 (chemical genetic matrix, 2015).
In all, about 5,500 compounds went through this assay and about 2,000 (36%) were called active. Roughly 18% stayed inconclusive and do not appear here. Cut-off read from the data, not from the text of the source: active = normalized growth mostly below about 0.91 (no sharp cut-off); inconclusive = no clear call, values can overlap the other calls; inactive = mostly above about 0.92. This is one part of the list.

Test: chemical genetic growth profiling, strain panel (AID 1159580);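 note: tested at 20 µM; growth read once vehicle control cultures reached saturation at 30 °C; 1 = growth at the plate median or of vehicle wells; lower values mean less growth of the strain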
Conditions: growth OD

Measured: normalized growth

CCOC(=O)C1(O)Oc2cc(OC)cc(OC)c2C(=O)C1c1ccccc1 (centres undefined)
inactive: S. cerevisiae deletion strains, locus YAL013W, strain DEP1, hits give low values 0.969 | S. cerevisiae deletion strains, locus YBR229C, strain ROT2, hits give low values 1.01 | S. cerevisiae deletion strains, locus YCL029C, strain bik1, hits give low values 0.996 | S. cerevisiae deletion strains, locus YDL035C, strain GPR1, hits give low values 0.984 | S. cerevisiae deletion strains, locus YDL074C, strain BRE1, hits give low values 0.947 | S. cerevisiae deletion strains, locus YDL101C, strain DUN1, hits give low values 1 | S. cerevisiae deletion strains, locus YDL134C, strain PPH21, hits give low values 0.986 | S. cerevisiae deletion strains, locus YDL185W, strain tfp1, hits give low values 1 | S. cerevisiae deletion strains, locus YDL192W, strain arf1, hits give low values 0.982 | S. cerevisiae deletion strains, locus YDR101C, strain arx1, hits give low values 0.984 | S. cerevisiae deletion strains, locus YDR162C, strain NBP2, hits give low values 1 | S. cerevisiae deletion strains, locus YDR318W, strain mcm21, hits give low values 0.979 | S. cerevisiae deletion strains, locus YDR388W, hits give low values 0.976 | S. cerevisiae deletion strains, locus YDR502C, strain sam2, hits give low values 0.932 | S. cerevisiae deletion strains, locus YEL061C, strain CIN8, hits give low values 0.996 | S. cerevisiae deletion strains, locus YER110C, hits give low values 0.977 | S. cerevisiae deletion strains, locus YER155C, strain BEM2, hits give low values 0.978 | S. cerevisiae deletion strains, locus YER167W, strain BCK2, hits give low values 1 | S. cerevisiae deletion strains, locus YGL078C, strain dbp3, hits give low values 0.993 | S. cerevisiae deletion strains, locus YGL086W, strain mad1, hits give low values 0.97 | S. cerevisiae deletion strains, locus YGL248W, strain PDE1, hits give low values 0.99 | S. cerevisiae deletion strains, locus YGR135W, strain pre9, hits give low values 0.925 | S. cerevisiae deletion strains, locus YGR252W, strain gcn5, hits give low values 0.815 | S. cerevisiae deletion strains, locus YHR079C, strain IRE1 (second series), hits give low values 0.974 | S. cerevisiae deletion strains, locus YHR094C, strain hxt1, hits give low values 0.981 | S. cerevisiae deletion strains, locus YHR129C, strain ARP1, hits give low values 0.993 | S. cerevisiae deletion strains, locus YHR200W, strain rpn10, hits give low values 0.959 | S. cerevisiae deletion strains, locus YIL066C, strain RNR3, hits give low values 1 | S. cerevisiae deletion strains, locus YIL073C, strain SPO22, hits give low values 0.968 | S. cerevisiae deletion strains, locus YIL125W, strain kgd1, hits give low values 0.989 | S. cerevisiae deletion strains, locus YIR030C, strain dcg1, hits give low values 0.983 | S. cerevisiae deletion strains, locus YJL095W, strain BCK1, hits give low values 0.97 | S. cerevisiae deletion strains, locus YJL134W, strain LCB3, hits give low values 1 | S. cerevisiae deletion strains, locus YJL168C, strain set2, hits give low values 0.977 | S. cerevisiae deletion strains, locus YJL187C, strain SWE1 (second series), hits give low values 0.971 | S. cerevisiae deletion strains, locus YJR043C, strain POL32, hits give low values 0.967 | S. cerevisiae deletion strains, locus YKL009W, strain mrt4, hits give low values 0.985 | S. cerevisiae deletion strains, locus YKL068W, hits give low values 1 | S. cerevisiae deletion strains, locus YKL085W, strain MDH1 (second series), hits give low values 1.01 | S. cerevisiae deletion strains, locus YKL085W, strain MDH1, hits give low values 1.01 | S. cerevisiae deletion strains, locus YKR001C, strain vps1, hits give low values 0.97 | S. cerevisiae deletion strains, locus YLR039C, strain RIC1, hits give low values 1.03 | S. cerevisiae deletion strains, locus YLR058C, strain SHM2, hits give low values 1 | S. cerevisiae deletion strains, locus YLR102C, strain apc9, hits give low values 0.976 | S. cerevisiae deletion strains, locus YLR262C, strain YPT6, hits give low values 1.03 | S. cerevisiae deletion strains, locus YLR268W, strain sec22, hits give low values 0.973 | S. cerevisiae deletion strains, locus YLR371W, strain rom2, hits give low values 0.997 | S. cerevisiae deletion strains, locus YLR418C, strain cdc73, hits give low values 0.906 | S. cerevisiae deletion strains, locus YML016C, strain PPZ1, hits give low values 0.998 | S. cerevisiae deletion strains, locus YML032C, strain rad52, hits give low values 0.97 | S. cerevisiae deletion strains, locus YML124C, strain tub3, hits give low values 0.977 | S. cerevisiae deletion strains, locus YMR078C, strain ctf18, hits give low values 0.979 | S. cerevisiae deletion strains, locus YMR223W, strain ubp8, hits give low values 0.951 | S. cerevisiae deletion strains, locus YMR263W, strain SAP30, hits give low values 0.987 | S. cerevisiae deletion strains, locus YMR307W, strain GAS1, hits give low values 0.979 | S. cerevisiae deletion strains, locus YNL067W, strain RPL9B, hits give low values 0.983 | S. cerevisiae deletion strains, locus YNL233W, strain BNI4, hits give low values 0.955 | S. cerevisiae deletion strains, locus YNL250W, strain rad50, hits give low values 0.979 | S. cerevisiae deletion strains, locus YNL271C, strain bni1, hits give low values 0.999 | S. cerevisiae deletion strains, locus YNL298W, strain CLA4, hits give low values 1.02 | S. cerevisiae deletion strains, locus YNL307C, strain MCK1, hits give low values 0.961 | S. cerevisiae deletion strains, locus YNL322C, strain KRE1, hits give low values 0.991 | S. cerevisiae deletion strains, locus YNR052C, strain pop2, hits give low values 0.989 | S. cerevisiae deletion strains, locus YOL006C, strain TOP1, hits give low values 0.893 | S. cerevisiae deletion strains, locus YOL012C, strain htz1 1.08 | S. cerevisiae deletion strains, locus YOL147C, strain pex11, hits give low values 0.973 | S. cerevisiae deletion strains, locus YOR061W, strain CKA2, hits give low values 1.01 | S. cerevisiae deletion strains, locus YOR069W, strain VPS5, hits give low values 0.999 | S. cerevisiae deletion strains, locus YOR136W, strain idh2, hits give low values 0.981 | S. cerevisiae deletion strains, locus YOR144C, strain elg1, hits give low values 0.988 | S. cerevisiae deletion strains, locus YOR184W, strain ser1, hits give low values 0.978 | S. cerevisiae deletion strains, locus YOR316C, strain cot1, hits give low values 0.98 | S. cerevisiae deletion strains, locus YPR119W, strain clb2, hits give low values 0.96 | S. cerevisiae deletion strains, locus YPR141C, strain kar3, hits give low values 0.99 | S. cerevisiae deletion strains, locus YPR163C, strain tif3, hits give low values 0.984 | S. cerevisiae deletion strains, locus YPR167C, strain met16, hits give low values 0.961 | S. cerevisiae deletion strains, strain wtn01, hits give low values 0.973 | S. cerevisiae strains, strain wild type, hits give low values 0.99
active: S. cerevisiae deletion strains, locus YBR021W, strain FUR4, hits give low values 0.837
